{
  "source": "PubChem BioAssay AID720504",
  "about": "(National Center for Advancing Translational Sciences (NCATS), 2013)",
  "note": "Out of some 360,000 compounds screened, about 10,000 (2.8%) were called active. Roughly 4% stayed inconclusive and do not appear here. The full list was thinned out, with actives kept by preference. A number with no mark means an inactive call. Calls follow the shape of the dose curve; as a rule, active = well fitted inhibition curve with a large enough effect; inconclusive = small, poorly fitted or top-dose-only effect; inactive = flat fitted curve, though single readings scatter. % is scaled to controls: 0 for no effect and ±100 for the full control effect; potency is read from the fitted curve at half-maximal effect.",
  "data": [
    {"target": "Serine/threonine-protein kinase PLK1 (Homo sapiens) (UniProt P53350)", "sequence (P53350 whole entry, looked up, the tested form may be a part)": "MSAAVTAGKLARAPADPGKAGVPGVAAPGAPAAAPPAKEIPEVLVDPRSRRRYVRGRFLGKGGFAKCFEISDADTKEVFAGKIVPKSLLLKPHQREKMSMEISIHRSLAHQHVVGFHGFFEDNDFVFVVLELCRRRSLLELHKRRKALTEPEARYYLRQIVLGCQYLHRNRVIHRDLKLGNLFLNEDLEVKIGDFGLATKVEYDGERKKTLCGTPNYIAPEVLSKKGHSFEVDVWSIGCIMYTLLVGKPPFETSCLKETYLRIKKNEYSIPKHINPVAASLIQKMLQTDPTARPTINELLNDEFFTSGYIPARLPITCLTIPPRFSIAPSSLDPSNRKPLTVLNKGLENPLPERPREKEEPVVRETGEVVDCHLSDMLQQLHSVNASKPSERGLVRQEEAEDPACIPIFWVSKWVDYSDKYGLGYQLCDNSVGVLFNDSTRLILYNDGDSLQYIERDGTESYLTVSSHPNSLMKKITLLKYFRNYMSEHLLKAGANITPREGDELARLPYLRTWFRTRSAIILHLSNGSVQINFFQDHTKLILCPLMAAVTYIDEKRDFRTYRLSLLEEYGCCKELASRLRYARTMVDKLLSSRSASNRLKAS", "experiment": "qHTS for Inhibitors of PLK1-PDB (polo-like kinase 1 - polo-box domain): Primary Screen; also: nearly all actives have a fitted effect of over 65% in size; as to max response, negative = inhibition: series mostly up to about 57 µM", "settings": "Plk1 PBD binding of FITC phosphopeptide, fluorescence polarization", "units": {"max response, negative = inhibition": "%"}, "values": [
      {"compound": "COc1cccc(CNS(=O)(=O)c2ccc3c(c2)CC(C)N3C(=O)C2CCC2)c1", "note": "(stereo not drawn)", "max response, negative = inhibition": -3.29},
      {"compound": "O=C1Nc2ccccc2NC(c2ccc3c(c2)OCO3)=C1N(Cc1ccc(F)cc1)C(=O)c1ccco1", "max response, negative = inhibition": -4.45},
      {"compound": "Cc1cc(C)nc(NS(=O)(=O)c2ccc(N/C=C\\C(=O)c3cccs3)cc2)n1", "Potency": "26.7 µM (active)"},
      {"compound": "Cc1ccc(N2CC(C(=O)Nc3ccc(S(=O)(=O)N4CCCC4)cc3)CC2=O)cc1C", "note": "(stereo not drawn)", "max response, negative = inhibition": -12.9},
      {"compound": "COc1ccc(C(=O)C(OP(=O)(OC)OC)c2ccccc2OC)cc1", "note": "(stereo not drawn)", "max response, negative = inhibition": -7.71},
      {"compound": "CN(Cc1c(F)cccc1Cl)C(=O)COC(=O)Cn1cnc2ccccc2c1=O", "max response, negative = inhibition": -0.103},
      {"compound": "CCC(c1nnnn1-c1ccc2c(c1)OCCO2)N1CCN(c2ccc(C(F)(F)F)cn2)CC1", "note": "(stereo not drawn)", "max response, negative = inhibition": 3.69},
      {"compound": "CC(C)C[C@@H]1COc2cc(N3CCC[C@@H]3CO)ccc2S(=O)(=O)N1", "max response, negative = inhibition": 2.66},
      {"compound": "Cc1cc2oc(=O)cc(CN(C)Cc3ccccc3)c2cc1Cl", "max response, negative = inhibition": -6.49},
      {"compound": "Cc1ccnc(NS(=O)(=O)c2ccc(NC(=O)c3ccc(S(=O)(=O)N(C)C)cc3)cc2)n1", "Potency": "26.7 µM (active)"},
      {"compound": "Cc1ccc(CSCC2Nc3ccc(C(=O)N4CCN(c5ccc(F)cc5)CC4)cc3NC2=O)cc1", "note": "(stereo not drawn)", "Potency": "8.44 µM (active)"},
      {"compound": "CCOC(=O)c1cnc(SCC(=O)Nc2ccccc2C(=O)OC)nc1N", "max response, negative = inhibition": 0.561},
      {"compound": "O=C(C(=O)N1CCN(c2ccccc2)CC1)c1ccc2c(c1)OCO2", "max response, negative = inhibition": -10.2},
      {"compound": "CC(=O)Nc1ccc(S(=O)(=O)Nc2ccc(N3CCCCC3)cc2)cc1", "max response, negative = inhibition": -2.92},
      {"compound": "COc1ccc(C2C3=C(CCCC3=O)N(CC(=O)O)C3=C2C(=O)CCC3)cc1", "max response, negative = inhibition": -11.9},
      {"compound": "O=C(CC[C@H]1O[C@@H](n2ccc(=O)[nH]c2=O)[C@H](O)[C@@H]1O)N[C@H](Cc1ccccc1)C(=O)NCCCN1CCCC1=O", "max response, negative = inhibition": -13.5},
      {"compound": "CCCc1cc(=O)oc2c(C)c(OCC(=O)Nc3ccccn3)ccc12", "max response, negative = inhibition": 7.66},
      {"compound": "O=C(c1ncn2c1c(=O)[nH]c1ccccc12)N1CCc2ccccc2C1", "max response, negative = inhibition": 6.5},
      {"compound": "CC1(C(=O)O)CCCN(C(=O)/C=C/c2ccccc2)C1", "note": "(stereo not drawn)", "max response, negative = inhibition": -5.95},
      {"compound": "CC[C@@H]1CC2=C(C(=O)OC(C)(C)O2)[C@@H](CC)O1", "max response, negative = inhibition": 0.545},
      {"compound": "CCN1CCN(CCNC(=O)c2ccc3c(c2)NC(=O)/C(=C\\c2cccc(Cl)c2)S3)CC1", "max response, negative = inhibition": -9.11},
      {"compound": "O=C(O)c1ccc(NC(=O)c2cn(-c3ccccc3)nc2-c2ccc(Cl)cc2)cc1", "Potency": "26.7 µM (active)"},
      {"compound": "CCN1CCN(C(c2cccnc2)c2cc(Cl)c3cccnc3c2O)CC1", "note": "(stereo not drawn)", "Potency": "10.6 µM (active)"},
      {"compound": "CCOc1ccc(N(CC)S(=O)(=O)c2cccc3nsnc23)cc1", "max response, negative = inhibition": -8.88},
      {"compound": "COc1ccc(N2CCN(C(=O)C3CCN(C(=O)c4ccccc4Cl)CC3)CC2)cc1", "max response, negative = inhibition": 1.62},
      {"compound": "C#CCNC(=O)C[C@@H]1C[C@@]2(C(=O)OCC)CCCC=C2N(Cc2ccco2)C1=O", "max response, negative = inhibition": -6.05},
      {"compound": "Cc1nn(-c2ccc(F)cc2)c(Cl)c1/C=C(/CCC(=O)O)c1nc2ccccc2s1", "Potency": "59.7 µM (active)"},
      {"compound": "CC(C)CCN1CCN(Cc2ccc(C(F)(F)F)cc2)CC1CCO", "note": "(stereo not drawn)", "max response, negative = inhibition": 4.35},
      {"compound": "COC(=O)Cc1c(-c2[nH]c3ccccc3c2CC(=O)OC)[nH]c2ccccc12", "max response, negative = inhibition": 0.279},
      {"compound": "Fc1cccc(Cc2c(-c3ccc(Cl)cc3)nc3ccc(Cl)cn23)c1", "max response, negative = inhibition": 9.81},
      {"compound": "Cc1ccccc1CC1(CO)CCCN(C(=O)c2cc(-c3ccccc3)no2)C1", "note": "(stereo not drawn)", "max response, negative = inhibition": -5.7},
      {"compound": "Cc1ccc(S(=O)(=O)N2CC(=O)Nc3ccccc32)cc1C", "max response, negative = inhibition": -4.98},
      {"compound": "O=C(C1CC(=O)N(C2CCCCC2)C1)N1CCN(c2ccccc2)CC1", "note": "(stereo not drawn)", "max response, negative = inhibition": -15.5},
      {"compound": "Cc1cc(C(=O)N/N=C/c2ccc(O)c([N+](=O)[O-])c2)c(C)n1-c1ccc(F)cc1", "max response, negative = inhibition": -24.1},
      {"compound": "CC(C)(C)NC(=O)NC(=O)COC(=O)Cn1c(C(F)(F)F)nc2ccccc21", "max response, negative = inhibition": -11.6},
      {"compound": "COc1ccc(-c2cc(C(=O)N3CCN(c4ccc(F)cc4)CC3)no2)cc1", "max response, negative = inhibition": -9.29},
      {"compound": "COc1ccc(-c2ccc(C(=O)NC(C)C)c3occc23)c(C)c1", "max response, negative = inhibition": -5.99},
      {"compound": "Cn1nnnc1NCc1ccc(Cl)c(Cl)c1", "max response, negative = inhibition": -14},
      {"compound": "COc1ccc(-c2ccc(CN3C(CC(C)C)C(=O)N(Cc4cn(CC5CCCCC5)nn4)CCS3(=O)=O)cc2)cn1", "note": "(stereo not drawn)", "max response, negative = inhibition": -1.42},
      {"compound": "CC(OC(=O)C1CC(=O)N(Cc2ccccc2)C1)C(=O)Nc1ccccc1[N+](=O)[O-]", "note": "(stereo not drawn)", "max response, negative = inhibition": -3.81},
      {"compound": "CCn1c(SCC(=O)N2CCCC2=O)nc2ccccc21", "max response, negative = inhibition": -10},
      {"compound": "O=C(c1ccccc1F)N1CCN(S(=O)(=O)c2ccc(Br)cc2)CC1", "max response, negative = inhibition": -0.788},
      {"compound": "O=[N+]([O-])c1cccc(C=NN=Cc2ccccc2O)c1", "max response, negative = inhibition": -3.02},
      {"compound": "O=[N+]([O-])c1cc(S(=O)(=O)Nc2cccc(Cl)c2)ccc1N=Nc1c(O)[nH]c2ccccc12", "Potency": "84.4 µM (active)"},
      {"compound": "CCn1c(SC)nc(O)c(C(c2ccc(OC)c(O)c2)c2c(O)nc(SC)n(CC)c2=O)c1=O", "Potency": "16.8 µM (active)"},
      {"compound": "COc1cc(/C=N\\Nc2nc(-c3cccs3)c(NC(C)=O)s2)ccc1O", "Potency": "26.7 µM (active)"},
      {"compound": "Cc1nn(-c2ccccc2)c(C)c1C(=O)OCC(=O)NC(=O)NC1CCCCC1", "Potency": "21.2 µM (active)"},
      {"compound": "CCc1ccccc1OCC(=O)Nc1ccc2c(c1)OCCO2", "max response, negative = inhibition": -10.4},
      {"compound": "CCN(CC)C(=O)C1=C(C)N(Cc2ccccc2)C(=O)C(CC(=O)NC(c2ccccc2)c2ccccc2)C1", "note": "(stereo not drawn)", "max response, negative = inhibition": -7.71},
      {"compound": "COc1ccc(N2CCN(C(=O)c3cccs3)CC2)cc1", "max response, negative = inhibition": 0.204},
      {"compound": "CC1(C(=O)Nc2cccc3c2CCCC3)CCN1C(=O)C1(c2ccccc2)CC1", "note": "(stereo not drawn)", "max response, negative = inhibition": 2.66},
      {"compound": "CC1(C(=O)NCC2CCOCC2)Cc2c(-c3cccc(C(N)=O)c3)ccnc2O1", "note": "(stereo not drawn)", "max response, negative = inhibition": -6.03},
      {"compound": "COc1ccc(NC(=O)C2(C)Cc3c(-c4cccc(NC(C)=O)c4)ccnc3O2)cc1", "note": "(stereo not drawn)", "max response, negative = inhibition": 1.6}
    ]}
  ]
}
